Source: paper PMC5540273 (PLoS ONE, 2017)

Assays:
Conditions in all cases: concentration: 1 μM, replicates: in singlicate; n = 1
[1] = tested on: T1, p38-beta
T1 construct: gene MAPK11

[2] = tested on: p38-delta
[3] = tested on: T2, p38-gamma
T2 construct: gene MAPK12
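Note: KINOMEscan kinase panel screen.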

Row | Structure (SMILES) | %Inh [1] [%] | %Inh [2] [%] | %Inh [3] [%]
1 | Fc1ccc(Nc2nccc(-c3c(-c4ccc(Cl)cc4)nn4ncccc34)n2)cc1F [GW829058] | 19 | 4 | 37
2 | COc1cc2c(Nc3cccc(NC(=O)c4ccccc4)c3)ncnc2cc1OCCCN1CCOCC1 [GSK223810] | 89 | 0 | 6
3 | O=c1cc(N2CCOCC2)nc2n(Cc3cccc(Cl)c3)ccn12 [GSK2296823] | 0 | 38 | 56
4 | CCCc1ccc(S(=O)(=O)NC2CCN(c3ccnc(Nc4ccc(OC)cc4)n3)C2)cc1 (centres unmarked) [GSK1379737] | 0 | 26 | 31
5 | CS(=O)(=O)CCNCc1nc(-c2ccc3ncnc(Nc4ccc(OCc5cccc(F)c5)c(Cl)c4)c3c2)cs1.Cl [GW583340] | 0 | 47 | 0
6 | c1ccc(-c2ccc3c(-c4ccnc(Nc5ccc6c(c5)OCCO6)n4)cnn3n2)cc1 [GW818941] | 0 | 26 | 0
7 | COc1ccc(NC(=O)c2ccc(-c3cc(-c4nnc(C)o4)ccc3C)cc2)cc1 [GW595885] | 33 | 17 | 0
8 | CCc1nc(-c2cccc(C)c2)c(-c2ccnc(NC(=O)c3ccccc3)c2)s1 | 68 | – | 32
9 | CCc1nc(-c2cccc(N(C)S(=O)(=O)c3ccccc3)c2)c(-c2ccnc(Nc3ccc(N4CCN(C(C)=O)CC4)nc3)n2)s1 [GSK1645895] | 0 | 7 | 0
10 | Cc1ccc(O)cc1Nc1cc(C(F)(F)F)nc2ccc(-c3ccncc3)cc12 [GW630823] | 0 | 7 | 31
11 | CC(C)N1CCC(n2cnc(-c3ccc(F)cc3)c2-c2ccnc(N)n2)CC1 [SB-223132] | 23 | 0 | 60
12 | COC(=O)c1cccc(NC(=O)NCCNc2ccnc(Nc3ccc(F)cc3)n2)c1 [GSK1379883] | 0 | 40 | 0
13 | Nc1nc(-c2ccc3c(N)n[nH]c3c2)cc(N2CCCCC2)n1 [GSK2228768] | 0 | 19 | 0
14 | Clc1cc(Nc2ncnc3cc[nH]c23)ccc1OCc1ccccn1 | 26 | 37 | 22
15 | COc1ccc(Nc2nccc(N3CCC(NC(=O)c4cccc(NC(C)=O)c4)C3)n2)cc1 (centres unmarked) [GSK1379732] | 0 | 22 | 7
16 | Nc1nccc2scc(-c3ccc4c(c3)CCN4C(=O)Cc3cc(F)ccc3F)c12 [GSK2587663] | 0 | 39 | 0
17 | Oc1ccc2ncnc(Nc3ccc(OCc4ccccc4)cc3)c2c1 [GI262866] | 0 | 36 | 0
18 | CSc1ccc(NC2=C(c3ccccc3Cl)C(=O)NC2=O)cc1 [SB-342411] | 0 | 0 | 35
19 | CC(C)(C)c1ccc(-n2cnc3c(N)ncnc32)cc1 [SKF-97263] | 0 | 11 | 32
20 | Fc1ccc(-c2ncn(CCCNCc3ccccc3)c2-c2ccncc2)cc1 | 4 | 1 | 24
21 | Cc1cc(N2CCC(NS(=O)(=O)c3ccc(F)cc3)CC2)nc(Nc2cccc(C#N)c2)n1.O=C(O)C(F)(F)F [GSK1653537] | 0 | 8 | 0
22 | Nc1n[nH]c2nnc(-c3ccccc3)cc12 [SB-517389] | 0 | 39 | 0
23 | CS(=O)(=O)CCNCc1ccc(-c2ccc3ncnc(Nc4ccc(OCc5ccccc5)c(Cl)c4)c3c2)o1.Cl [GW574783] | 0 | 21 | 0
24 | C[C@H]1CC[C@@H](C(=O)Nc2ccccc2)CN1c1cc(-c2ccc3c(N)n[nH]c3c2)nc(N)n1 [GSK2283293] | 0 | 0 | 51
25 | Clc1ccc(-c2cc(-c3c[nH]nc3-c3ccccn3)ccn2)cc1 [GW681251] | 0 | 25 | 0
26 | Cl.c1ccc(Cn2ncc3cc(Nc4ncnc5ccccc45)ccc32)cc1 [GW273749] | 0 | 39 | 0
27 | CC(=O)Nc1n[nH]c2ncc(-c3ccccc3)cc12 [SB-548492] | 11 | 3 | 20
28 | Cc1cccc(-c2nc(Nc3ccc4[nH]nnc4c3)c3ccccc3n2)n1 [GW867587] | 0 | 0 | 0
29 | C[C@@H]1CCN(C(=O)CO)C[C@@H]1N(C)c1ncnc2[nH]ccc12 | 5 | 13 | 1
30 | Fc1cccc(COc2ccc(Nc3ncnc4cc[nH]c34)cc2Cl)c1 | 13 | 28 | 20
